Test results published in article PMC5540273 (PLoS ONE, 2017).
“And” between values parts separate entries of the source, which are not always exact repeats. Equal entries are not always repeated. Where two headings read alike, the source gives them in different places.

Experiments:
FLT3 = settings: concentration: 1 μM, replicates: in singlicate; n = 1
FLT4 = settings: n = 1
FRK = settings: concentration: 1 μM, replicates: in singlicate; n = 1
FYN = settings: n = 1
GAK = settings: n = 1
GCN2(Kin.Dom.2,S808G) = test system: T1, GCN2(Kin.Dom.2,S808G); settings: n = 1
T1 construct: gene EIF2AK4

GRK1 = settings: concentration: 1 μM, replicates: in singlicate; n = 1
GRK2 = test system: T2, GRK2; settings: concentration: 1 μM, replicates: in singlicate; n = 1
T2 construct: gene ADRBK1

GRK3 = test system: T3, GRK3; settings: n = 1
T3 construct: gene ADRBK2

GRK4 = settings: n = 1
GRK7 = settings: concentration: 1 μM, replicates: in singlicate; n = 1
GSK3A = settings: n = 1
GSK3B = settings: n = 1
HASPIN = test system: T4, HASPIN; settings: concentration: 1 μM, replicates: in singlicate; n = 1
T4 construct: gene GSG2

HCK = settings: concentration: 1 μM, replicates: in singlicate; n = 1
HIPK1 = settings: concentration: 1 μM, replicates: in singlicate; n = 1
HIPK2 = settings: concentration: 1 μM, replicates: in singlicate; n = 1
HIPK3 = settings: n = 1
HIPK4 = settings: n = 1
HPK1 = settings: n = 1
[1] = concentration: 1 μM, replicates: in singlicate
[2] = concentration: 1 μM,replicates: in singlicate, 1 µM
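Note: KINOMEscan kinase panel screen.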

Structure (SMILES): O=C(Nc1ccc2c(c1)OCO2)NC1CCN(c2ccnc(Nc3ccc(F)cc3)n2)C1 (stereo not drawn) [GSK1379724]
- %Inh (FLT3): 0%
- %Inh (FLT4; [1]): 0%
- %Inh (FRK): 11%
- %Inh (FYN; [1]): 9%
- %Inh (GAK; [1]): 0%
- %Inh (GCN2(Kin.Dom.2,S808G); [1]): 6%
- %Inh (GRK1): 0%
- %Inh (GRK2): 0%
- %Inh (GRK3; [1]): 93.7%
- %Inh (GRK4; [1]): 0%
- %Inh (GRK7): 0%
- %Inh (GSK3A; [1]): 1%
- %Inh (GSK3B; [1]): 16%
- %Inh (HASPIN): 0%
- %Inh (HCK): 0%
- %Inh (HIPK1): 0%
- %Inh (HIPK2): 0%
- %Inh (HIPK3; [1]): 1%
- %Inh (HIPK4; [1]): 0%
- %Inh (HPK1; [1]): 45%

Structure (SMILES): CS(=O)(=O)c1ccc(-c2nc3n(c2-c2ccncc2)CCC3)cc1 [SKF-105942]
- %Inh (FLT3): 0%
- %Inh (FLT4; [1]): 0%
- %Inh (FRK): 16%
- %Inh (FYN; [1]): 12%
- %Inh (GAK; [1]): 7%
- %Inh (GCN2(Kin.Dom.2,S808G); [1]): 9%
- %Inh (GRK1): 7%
- %Inh (GRK2): 0%
- %Inh (GRK3; [1]): 24%
- %Inh (GRK4; [1]): 23%
- %Inh (GRK7): 0%
- %Inh (GSK3A; [1]): 0%
- %Inh (GSK3B; [1]): 10%
- %Inh (HASPIN): 0%
- %Inh (HCK): 0%
- %Inh (HIPK1): 0%
- %Inh (HIPK2): 0%
- %Inh (HIPK3; [1]): 8%
- %Inh (HIPK4; [1]): 0%
- %Inh (HPK1; [1]): 37%

Structure (SMILES): CN1C(=O)C(Nc2ccc(Cl)c(C(=O)O)c2)=C(c2ccc(Cl)cc2)C1=O [SB-404290]
- %Inh (FLT3): 0%
- %Inh (FLT4; [1]): 0%
- %Inh (FRK): 0%
- %Inh (FYN; [1]): 0%
- %Inh (GAK; [1]): 14%
- %Inh (GCN2(Kin.Dom.2,S808G); [1]): 9%
- %Inh (GRK1): 12%
- %Inh (GRK2): 0%
- %Inh (GRK3; [1]): 4%
- %Inh (GRK4; [1]): 19%
- %Inh (GRK7): 0%
- %Inh (GSK3A; [1]): 6%
- %Inh (GSK3B; [1]): 33%
- %Inh (HASPIN): 21%
- %Inh (HCK): 17%
- %Inh (HIPK1): 19%
- %Inh (HIPK2): 8%
- %Inh (HIPK3; [1]): 34%
- %Inh (HIPK4; [1]): 11%
- %Inh (HPK1; [1]): 0%

Structure (SMILES): O=C(Nc1n[nH]c2nc(-c3nccs3)c(Br)cc12)C1CCCC1 [SB-742609]
- %Inh (FLT3): 44%
- %Inh (FLT4; [1]): 19%
- %Inh (FRK): 24%
- %Inh (FYN; [1]): 23%
- %Inh (GAK; [1]): 2%
- %Inh (GCN2(Kin.Dom.2,S808G); [1]): 5%
- %Inh (GRK1): 0%
- %Inh (GRK2): 0%
- %Inh (GRK3; [1]): 66%
- %Inh (GRK4; [1]): 11%
- %Inh (GRK7): 0%
- %Inh (GSK3A; [1]): 96.8%
- %Inh (GSK3B; 1 µM): 59%
- %Inh (HASPIN): 0%
- %Inh (HCK): 0%
- %Inh (HIPK1): 0%
- %Inh (HIPK2): 0%
- %Inh (HIPK3; [1]): 20%
- %Inh (HIPK4; [1]): 8%
- %Inh (HPK1; [1]): 33%

Structure (SMILES): C[C@@H]1CCCCN1c1cc(-c2ccc3c(N)n[nH]c3c2)nc(N)n1 [GSK2258759]
- %Inh (FLT3): 0%
- %Inh (FLT4; [1]): 0%
- %Inh (FRK): 5%
- %Inh (FYN; [1]): 19%
- %Inh (GAK; [1]): 14%
- %Inh (GCN2(Kin.Dom.2,S808G); [1]): 0%
- %Inh (GRK1): 0%
- %Inh (GRK2): 0%
- %Inh (GRK3; [1]): 0%
- %Inh (GRK4; [1]): 0%
- %Inh (GRK7): 0%
- %Inh (GSK3A; [1]): 3%
- %Inh (GSK3B; [1]): 3%
- %Inh (HASPIN): 14%
- %Inh (HCK): 0%
- %Inh (HIPK1): 0%
- %Inh (HIPK2): 0%
- %Inh (HIPK3; [1]): 14%
- %Inh (HIPK4; [1]): 0%
- %Inh (HPK1; [1]): 28%

Structure (SMILES): CSc1nn2c(=O)cc(N3CCOCC3)nc2n1Cc1cccc(C(F)(F)F)c1C [GSK2363608]
- %Inh (FLT3): 0%
- %Inh (FLT4; [2]): 18% and 0%
- %Inh (FRK): 0%
- %Inh (FYN; [2]): 46% and 15%
- %Inh (GAK; [2]): 100% and 0%
- %Inh (GCN2(Kin.Dom.2,S808G); [2]): 0% and 3%
- %Inh (GRK1): 0%
- %Inh (GRK2): 0%
- %Inh (GRK3; [2]): 0% and 20%
- %Inh (GRK4; [2]): 0% and 8%
- %Inh (GRK7): 0%
- %Inh (GSK3A; [2]): 26% and 9%
- %Inh (GSK3B; [2]): 12% and 25%
- %Inh (HASPIN): 0%
- %Inh (HCK): 0%
- %Inh (HIPK1): 0%
- %Inh (HIPK2): 0%
- %Inh (HIPK3; [2]): 11% and 15%
- %Inh (HIPK4; [2]): 0% and 18%
- %Inh (HPK1; [2]): 24% and 36%

Structure (SMILES): NC(=O)c1nnc2ccccc2c1N
- %Inh (FLT3): 15%
- %Inh (FLT4; [1]): 5%
- %Inh (FRK): 0%
- %Inh (FYN; [1]): 0%
- %Inh (GAK; [1]): 24%
- %Inh (GCN2(Kin.Dom.2,S808G); [1]): 13%
- %Inh (GRK1): 12%
- %Inh (GRK2): 67%
- %Inh (GRK3; [1]): 13%
- %Inh (GRK4; [1]): 28%
- %Inh (GRK7): 0%
- %Inh (GSK3A; [1]): 5%
- %Inh (GSK3B; [1]): 24%
- %Inh (HASPIN): 73%
- %Inh (HCK): 0%
- %Inh (HIPK1): 45%
- %Inh (HIPK2): 50%
- %Inh (HIPK3; [1]): 37%
- %Inh (HIPK4; [1]): 4%
- %Inh (HPK1; [1]): 0%

Structure (SMILES): O=C(Nc1n[nH]c2nc(-c3nccs3)c(Br)cc12)C1CC1 [SB-742251]
- %Inh (FLT3): 88%
- %Inh (FLT4; [1]): 8%
- %Inh (FRK): 2%
- %Inh (FYN; [1]): 3%
- %Inh (GAK; [1]): 0%
- %Inh (GCN2(Kin.Dom.2,S808G); [1]): 0%
- %Inh (GRK1): 1%
- %Inh (GRK2): 0%
- %Inh (GRK3; [1]): 27%
- %Inh (GRK4; [1]): 0%
- %Inh (GRK7): 0%
- %Inh (GSK3A; [1]): 89%
- %Inh (GSK3B; 1 µM): 39%
- %Inh (HASPIN): 11%
- %Inh (HCK): 0%
- %Inh (HIPK1): 0%
- %Inh (HIPK2): 0%
- %Inh (HIPK3; [1]): 0%
- %Inh (HIPK4; [1]): 0%
- %Inh (HPK1; [1]): 48%

Structure (SMILES): Cc1ccccc1-n1cnc2c(N)ncnc21 [SKF-97510]
- %Inh (FLT3): 0%
- %Inh (FLT4; [1]): 0%
- %Inh (FRK): 0%
- %Inh (FYN; [1]): 8%
- %Inh (GAK; [1]): 0%
- %Inh (GCN2(Kin.Dom.2,S808G); [1]): 0%
- %Inh (GRK1): 0%
- %Inh (GRK2): 0%
- %Inh (GRK3; [1]): 0%
- %Inh (GRK4; [1]): 0%
- %Inh (GRK7): 0%
- %Inh (GSK3A; [1]): 1%
- %Inh (GSK3B; [1]): 0%
- %Inh (HASPIN): 0%
- %Inh (HCK): 0%
- %Inh (HIPK1): 0%
- %Inh (HIPK2): 0%
- %Inh (HIPK3; [1]): 0%
- %Inh (HIPK4; [1]): 0%
- %Inh (HPK1; [1]): 0%
